{"source": "PubChem BioAssay AID540333", "about": "(Southern Research Specialized Biocontainment Screening …, 2011)", "note": "Out of some 10,000 compounds screened, about 320 (3.2%) were called active. For the sample, actives were picked, then their nearest neighbours and some compounds at random. Unmarked numbers belong to inactive results. No stated cut-off is given here; in the data, active means CPE inhibition mostly above about 9.1% (no sharp cut-off); inactive means mostly below about 7.2%."}
{"assay": "antivirals protecting cells from dengue CPE – CPE readout, HTS (AID 540333)", "details": "Dengue virus CPE inhibition in host cells, at 20 µM; stronger effect = higher value"}
{"smiles": "COc1ccc(NS(=O)(=O)c2ccc(N3CCOCC3)c(NC(=O)c3ccc(OC)cc3)c2)cc1", "CPE inhibition": "inactive"}
{"smiles": "Cc1ccc(CSc2ccc(-c3ccc4c(c3)OCO4)nn2)cc1", "CPE inhibition": "inactive"}
{"smiles": "COc1ccc(C)cc1NCC(=O)Nc1ccc(C(C)(C)C)cc1", "CPE inhibition": "15.4% (active)"}
{"smiles": "O=C(NC(=S)NC(c1ccccc1)c1ccncc1)c1ccccc1", "note": "(stereo unspecified)", "CPE inhibition": "18.9% (active)"}
{"smiles": "Cc1ccc(NC(=S)NCCc2ccc(S(N)(=O)=O)cc2)cc1C", "CPE inhibition": "inactive"}
{"smiles": "Cc1ccc(NC(=O)CSc2nc(N)c3c4c(sc3n2)CSC(C)(C)C4)cc1", "CPE inhibition": "16.2% (active)"}
{"smiles": "O=C(O)c1cccc2c1C(=O)c1ccc(-c3ccc(F)cc3F)cc1S2(=O)=O", "CPE inhibition": "1.88%"}
{"smiles": "Cc1ccc(-c2nc3ccccc3c(=O)n2NC(=O)COc2ccccc2)cc1", "CPE inhibition": "0.37%"}
{"smiles": "O=C(COC(=O)Cc1ccsc1)NC(c1ccccc1)c1ccccc1", "CPE inhibition": "inactive"}
{"smiles": "C/C(=N\\Nc1ccc(Cl)c(Cl)c1)c1ccc(-n2ccnc2)cc1", "CPE inhibition": "inactive"}
{"smiles": "Cc1ccc(NC(=O)CSC2=NCCN2)cc1", "CPE inhibition": "0.905%"}
{"smiles": "CCN(CC)S(=O)(=O)c1cccc(NC(=O)CCSc2ccc(Cl)cc2)c1", "CPE inhibition": "11% (active)"}
{"smiles": "FC(F)Oc1ccc(NC(=S)NCc2ccccc2)cc1", "CPE inhibition": "inactive"}
{"smiles": "COc1cccc(NC(=O)CCC(=O)Nc2cccc(OC)c2)c1", "CPE inhibition": "0.18%"}
{"smiles": "C=CCOC(=O)C1=C[C@@H](c2coc3ccccc3c2=O)C[C@@H](OCCCCO)O1", "CPE inhibition": "inactive"}
{"smiles": "CCc1nc(C#N)c(N2CCOCC2)o1", "CPE inhibition": "0.655%"}
{"smiles": "COc1ccc(OCCCC(=O)Nc2cccc([N+](=O)[O-])c2C)cc1", "CPE inhibition": "inactive"}
{"smiles": "CCC(=O)N/N=C(\\C)CC(=O)Nc1ccccc1-c1ccccc1", "CPE inhibition": "inactive"}
{"smiles": "CC(Nc1cc(N2CCNCC2)ccc1[N+](=O)[O-])c1ccccc1", "note": "(stereo unspecified)", "CPE inhibition": "0.87%"}
{"smiles": "Cc1c(Cl)cccc1NC(=O)COC(=O)c1c2c(nc3ccccc13)CCN(Cc1ccccc1)C2", "CPE inhibition": "0.23%"}
{"smiles": "CCOC(=O)c1c(C)[nH]c(C(=O)/C(C#N)=C/c2ccc(OCC)cc2)c1C", "CPE inhibition": "0.085%"}
{"smiles": "CC(=O)CC[C@@H](C)O[C@@H]1OC(C)[C@H](O)CC1O", "note": "(stereo partly specified)", "CPE inhibition": "0.175%"}
{"smiles": "COc1ccc([C@@H]2C(C#N)=C(N)S[C@@H](c3ccccc3)[C@@H]2[N+](=O)[O-])cc1", "CPE inhibition": "0.405%"}
{"smiles": "O=C1c2cccc3c(N4CCOCC4)c([N+](=O)[O-])cc(c23)C(=O)N1c1cccc2ccccc12", "CPE inhibition": "inactive"}
{"smiles": "CC(=O)c1c(C)[nH]c(C(=O)Nc2nc(-c3ccc(-c4ccccc4)cc3)cs2)c1C", "CPE inhibition": "4.52%"}
{"smiles": "C[C@H](NC(=O)c1ncn(C)c1C(=O)N[C@@H](C)c1ccccc1)c1ccccc1", "CPE inhibition": "0.505%"}
{"smiles": "O=S(=O)(c1ccc(F)cc1)N1CCN(C(=S)NCc2ccco2)CC1", "CPE inhibition": "0.8%"}
{"smiles": "O=C(c1ccc(COc2ccc(Cl)cc2)o1)N1N=C(C(F)F)CC1(O)C(F)F", "note": "(stereo unspecified)", "CPE inhibition": "3%"}
{"smiles": "Cc1ccc(NC(=S)NCC(C)C)cc1", "CPE inhibition": "inactive"}
{"smiles": "O=C(COc1ccc2c(-c3ccccc3)cc(=O)oc2c1)NCc1cccs1", "CPE inhibition": "0.675%"}
{"smiles": "COc1cc(C(=O)NC(=S)NC(C)C)cc(OC)c1OC", "CPE inhibition": "inactive"}
{"smiles": "O=C(NCc1ccccc1)C1=C[C@@H](C2CCCCC2)C[C@@H](OCCCCO)O1", "CPE inhibition": "2.12%"}
{"smiles": "CC(C)c1ccc(NC(=S)NCCc2c[nH]c3ccccc23)cc1", "CPE inhibition": "inactive"}
{"smiles": "Cc1ccc2c([N+](=O)[O-])cccc2n1", "CPE inhibition": "inactive"}
{"smiles": "CC1=C(C#N)C(c2ccccc2)C2=C(N1)c1ccccc1C2=O", "note": "(stereo unspecified)", "CPE inhibition": "1.29%"}
{"smiles": "C/C(=N\\Nc1ccc([N+](=O)[O-])cc1)c1ccc(-n2nncc2C)cc1", "CPE inhibition": "inactive"}
{"smiles": "C/C(=N\\NC(=O)CNc1cccc(C(F)(F)F)c1)c1cccc(Br)c1", "CPE inhibition": "7.08%"}
{"smiles": "CCC(=O)N/N=C(\\C)CC(=O)Nc1ccc(Cl)cc1", "CPE inhibition": "0.01%"}
{"smiles": "Cc1ccc(S(=O)(=O)N2CCN(C(C(=O)Nc3ccc(F)cc3)c3ccccc3)CC2)cc1", "note": "(stereo unspecified)", "CPE inhibition": "1.1%"}
{"smiles": "COC(=O)c1ccc(C(=O)NC(=S)Nc2nc3c(s2)CCCC3)cc1", "CPE inhibition": "0.85%"}
{"smiles": "C[C@@]12C(=O)Nc3ccc(Br)cc3C(=O)N1[C@H]1c3cc(Cl)ccc3OC[C@@H]1[C@@H]2c1ccccc1", "CPE inhibition": "18.8% (active)"}
{"smiles": "O=S1(=O)CCC(NC(=S)N2CCCCC2)C1", "note": "(stereo unspecified)", "CPE inhibition": "inactive"}
{"smiles": "O=C(Nc1cc(Cl)ccc1Cl)c1ccc(-c2ccccc2)cc1", "CPE inhibition": "inactive"}
{"smiles": "CCN(CC)c1ccc(S(=O)(=O)Nc2cc(Cl)ccc2Cl)cc1NC(=S)NC(=O)C1CCCC1", "CPE inhibition": "26.9% (active)"}
{"smiles": "O=C1N(c2ccccc2)C(c2ccc(Cl)cc2)N2CCCN12", "note": "(stereo unspecified)", "CPE inhibition": "0.355%"}
{"smiles": "Clc1ccc(CNCc2cccs2)c(Cl)c1", "CPE inhibition": "0.01%"}
{"smiles": "COc1cc(NC(=O)COC(=O)/C=C/c2ccccc2Cl)cc(OC)c1", "CPE inhibition": "22.1% (active)"}
{"smiles": "CCOC(=O)c1c(NC(=O)COC(=O)c2ccccn2)sc2c1CCC2", "CPE inhibition": "inactive"}
{"smiles": "COc1ccc(CC(=O)Nc2cc3oc4ccccc4c3cc2OC)cc1", "CPE inhibition": "0.095%"}
{"smiles": "Cc1ccc([N+](=O)[O-])cc1S(=O)(=O)N(C(=O)c1ccncc1)c1ccc2oc3c(c2c1)CCCC3", "CPE inhibition": "21.1% (active)"}
{"smiles": "CCc1cccc(CC)c1NC(=O)C1CN(S(=O)(=O)c2ccccc2)CCN1S(=O)(=O)c1ccccc1", "note": "(stereo unspecified)", "CPE inhibition": "1.21%"}
{"smiles": "C/C(=N\\NC(=O)c1ccccc1-n1cccc1)C1CC1", "CPE inhibition": "0.14%"}
{"smiles": "Cc1cccc(NCCC#N)c1", "CPE inhibition": "inactive"}
{"smiles": "C/C(=N\\NC(=O)CNc1cccc(C(F)(F)F)c1)c1ccc(Br)cc1", "CPE inhibition": "3.77%"}
{"smiles": "O=C(O)CCC(=O)Nc1ccccc1C(=O)NCc1ccccc1", "CPE inhibition": "1.71%"}
{"smiles": "COC(=O)C(C)Sc1ncnc2c1c(-c1ccccc1)cn2-c1ccc(OC)cc1", "note": "(stereo unspecified)", "CPE inhibition": "2.83%"}
{"smiles": "O=C(Nc1nc2ccccc2s1)c1cc(-c2ccco2)nc2ccccc12", "CPE inhibition": "5.33%"}
{"smiles": "Cc1cc(C)cc(NC(=O)CSc2nc3c(oc4ccccc43)c(=O)n2-c2ccccc2)c1", "CPE inhibition": "0.68%"}
{"smiles": "CCOC(=O)c1c(C)[nH]c(C=O)c1Cc1cccc(Cl)c1", "CPE inhibition": "14.8% (active)"}
{"smiles": "Cc1cc(C)c(COc2ccc(/C=N/n3c(C)n[nH]c3=S)cc2)c(C)c1", "CPE inhibition": "5.91%"}
{"smiles": "COc1ccc(C(=O)n2cc(C(=O)c3cc(C)ccc3O)cn2)cc1OC", "CPE inhibition": "14.3% (active)"}
{"smiles": "Cc1cc(OCCOCCN(C)C)ccc1Cl", "CPE inhibition": "0.765%"}
{"smiles": "N/C(=N\\OCC(=O)Nc1ccccc1)c1nonc1N", "CPE inhibition": "0.24%"}
{"smiles": "CC1=NN(c2ccccc2)C(=O)/C1=C\\c1cc(C)n(-c2ccccc2)c1C", "CPE inhibition": "1.6%"}
{"smiles": "COc1ccc(OCC(=O)N2c3ccccc3CCc3ccccc32)cc1", "CPE inhibition": "inactive"}
{"smiles": "CC(/C=C/c1ccccc1F)=N\\NC(=O)C(C)C", "CPE inhibition": "1.25%"}
{"smiles": "O=C(Nc1ccc(Cl)cc1)c1cccc(N2C(=O)C3C4CCC(C4)C3C2=O)c1", "note": "(stereo unspecified)", "CPE inhibition": "2.71%"}
{"smiles": "COc1ccc(N(C(=O)CSCC(=O)Nc2cc(C)on2)C(C(=O)NC2CCCCC2)c2ccc(O)c(O)c2)cc1", "note": "(stereo unspecified)", "CPE inhibition": "inactive"}
{"smiles": "CCOC(=O)[C@H]1[C@H]2COc3ccccc3[C@@H]2N2C(=O)c3ccc(C)cc3NC(=O)[C@@]12C", "CPE inhibition": "inactive"}
{"smiles": "COCCCN(C(=S)Nc1cc(Cl)cc(Cl)c1)C(C)c1ccncc1", "note": "(stereo unspecified)", "CPE inhibition": "16.4% (active)"}
{"smiles": "CC1CCCN(S(=O)(=O)c2ccc(Br)s2)C1", "note": "(stereo unspecified)", "CPE inhibition": "0.775%"}
{"smiles": "CC(C)Oc1cccc(C(=O)NC(=S)NCc2cccnc2)c1", "CPE inhibition": "2.73%"}
{"smiles": "COc1cc(NC(=O)COC(=O)CC(C)(C)C)c(C)cc1[N+](=O)[O-]", "CPE inhibition": "0.185%"}
{"smiles": "CC(C)(C)N1C(=O)[C@H]2[C@@H](c3ccc(Br)cc3)N3C(=O)N(c4cccc(Cl)c4)C(=O)[C@@]3(Cc3ccccc3)[C@H]2C1=O", "CPE inhibition": "31.9% (active)"}
{"smiles": "COC(=O)c1ccc(CNC(=O)COC(=O)C2CCC(C(C)(C)C)CC2)cc1", "note": "(stereo unspecified)", "CPE inhibition": "0.91%"}
{"smiles": "CCCSc1nnc(CNC(=O)C23CC4CC(CC(C4)C2)C3)n1Cc1ccccc1", "CPE inhibition": "7.14%"}
{"smiles": "CC(C)(C)NC(=O)C(c1cccs1)N(CC1CCCO1)C(=O)c1ccc(-c2ccccc2)[nH]1", "note": "(stereo unspecified)", "CPE inhibition": "28.6% (active)"}
{"smiles": "COC(=O)CN1C(=S)N(Cc2ccccc2)C(=O)C1CC(=O)Nc1ccc(OC)cc1", "note": "(stereo unspecified)", "CPE inhibition": "inactive"}
{"smiles": "O=C(Nc1cccc2nsnc12)c1cccnc1Cl", "CPE inhibition": "inactive"}
{"smiles": "COC(C(=O)Nc1ccc(S(=O)(=O)Nc2cccc3ccccc23)cc1)c1ccccc1", "note": "(stereo unspecified)", "CPE inhibition": "5.08%"}
{"smiles": "O=C(NCCCN1CCOCC1)c1onc(CSc2ccccn2)c1C(=O)NCCCN1CCOCC1", "CPE inhibition": "inactive"}
{"smiles": "C=CCNC(=O)c1cc(Cl)ccc1[N+](=O)[O-]", "CPE inhibition": "inactive"}
{"smiles": "O=C(NC1CCCC1)C(NS(=O)(=O)c1ccc(Br)s1)c1ccccc1", "note": "(stereo unspecified)", "CPE inhibition": "0.805%"}
{"smiles": "O=C(CSc1nnc(CNC(=O)C23CC4CC(CC(C4)C2)C3)n1-c1ccc(F)cc1)Nc1ccc(F)cc1", "CPE inhibition": "3.73%"}
{"smiles": "COC(=O)c1cc(NC(=S)NCc2ccc(Cl)cc2)cc(C(=O)OC)c1", "CPE inhibition": "13.6% (active)"}
{"smiles": "Cc1ccc(NS(=O)(=O)c2ccc(C3CCCCC3)cc2)cc1", "CPE inhibition": "21.5% (active)"}
{"smiles": "Cc1ccc(NC(=O)c2ccc(NCCN)c([N+](=O)[O-])c2)cc1", "CPE inhibition": "3.98%"}
{"smiles": "O=[N+]([O-])c1cccc(/C=N/Nc2nc(NCc3ccccc3)nc(N3CCOCC3)n2)c1", "CPE inhibition": "1.39%"}
{"smiles": "C[C@]12C(=O)N(c3ccc(C(F)(F)F)cc3)C(=O)N1[C@H]1c3ccccc3OC[C@@H]1[C@H]2c1ccccc1", "CPE inhibition": "11.2%"}
{"smiles": "O=C(c1cccs1)N1N=C(c2ccccc2)CC1c1ccc(O)cc1", "note": "(stereo unspecified)", "CPE inhibition": "30.5% (active)"}
{"smiles": "Cc1ccc(C(C(=O)NC2CCCCC2)N(C(=O)Cc2c[nH]c3ccccc23)c2ccccc2C)o1", "note": "(stereo unspecified)", "CPE inhibition": "3.84%"}
